AHR act: activators of human aryl hydrocarbon receptor; AHR-responsive luciferase reporter cells, luminescence; P35869; activation, % at 5 µM; 320,000 tested, 2.5% active; in the data active means activation above about 47%
ssDAF-12 act: S. stercoralis DAF-12 activation, primary screen; HEK293 ssDAF-12/GRIP1 lit1-tk-luc reporter, luminescence; % of 3 µM dafachronic acid response; activation, % at 6.8 µM; 370,000 tested, 1% active;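 active means activation above the mean over all tested compounds plus 3 SD, cut at about 0.9% in these data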
DAX1 inh-1: blocks DAX1 repression of SF-1 activated StAR promoter. inhibition, % at 6.8 µM. AID 652010. HEK293T StAR-luciferase reporter, SF-1/DAX-1 repression relief. 370,000 tested, 1.1% active;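 active means inhibition above the mean over all tested compounds plus 3 SD, cut at about 3.6% in these data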;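 further: higher inhibition means more luminescence from relief of DAX-1 repression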
DAX1 inh-2: inhibits human nuclear receptor DAX1; HEK293 Gal4-DAX1 luciferase reporter, luminescence; inhibition, % at 6.75 µM; 340,000 tested, 0.99% active; AID 504766;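 active means inhibition above the mean over all tested compounds plus 3 SD, cut at about 4.2% in these data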;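 further: inhibition shows as a rise in luminescence from relieved DAX1 repression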
hcDAF-12 act: H. contortus DAF-12 activation, primary screen; HEK293 hcDAF-12 lit1-tk-luc reporter, luminescence; 0% DMSO, 100% Δ7-dafachronic acid; activation, % at 6.8 µM; 370,000 tested, 1.4% active;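 active means activation above the mean of all tested compounds plus 3 SD, cut at about 5.5% in these data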
hgDAF-12 ag: agonists of H. glycines DAF-12 nuclear receptor; HEK293 GAL4-hgDAF12 UAS-luciferase reporter, agonist luminescence; normalized to butyrate control; activation, % at 6.8 µM; 370,000 tested, 1.8% active; AID 687014;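 active means activation above a cutoff set at the mean of all screened compounds plus 3 SD, cut at about 10% in these data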
A number is an active result; – = inactive; · = no result given. Hits are enriched below; roughly 5.7% of the tested compounds scored in any of these assays.

SMILES	AHR act	ssDAF-12 act	DAX1 inh-1	DAX1 inh-2	hcDAF-12 act	hgDAF-12 ag
CCOc1cc(C)c(C(C)C)cc1S(=O)(=O)n1cnc(C)c1	–	–	–	·	–	–
Cc1cccc(-n2c(SCC(=O)Nc3nonc3C)nnc2-c2ccoc2C)c1	–	–	–	–	–	–
CCCNc1nc2ccccc2c(=O)[nH]1	–	–	–	–	–	–
CCOC(=O)[C@@H]1c2[nH]c3ccccc3c2C[C@@]2(C(=O)OC)C=CCN12	·	1.5	–	·	–	–
CCc1ccc(OCC(=O)Nc2nnc(-c3ccco3)s2)cc1	–	–	4.4	–	–	–
COc1ccc2c(c1)CC/C(=C\c1ccc(OC)c(Cn3cccn3)c1)C2=O	–	–	–	–	–	–
C/C(O)=C(\N=Nc1cc(C)ccc1O)C(N)=O	51.5	–	–	·	–	–
C/C(=N\Nc1nccnc1Cl)c1ccc(O)c(C)c1	–	–	–	–	–	12
COC(=O)c1ccccc1S(=O)(=O)N1CCC(C(=O)NCC2CCCO2)CC1 (configuration not stated)	–	–	–	4.3	–	–
COc1ccc(-n2c(Cc3cccn3C)nnc2SCC(=O)NCc2ccco2)cc1	66	–	–	–	–	–
Cc1cccn2c(=O)c3cc(C(=O)NC4CCCC4)c(=N)n(C4CCCC4)c3nc12	54	–	–	–	–	–
O=c1c2ccccc2nc(COc2ccccc2)n1/N=C/c1ccc(O)cc1O	–	–	–	–	–	–
Cc1ccc(S(=O)(=O)N(C)C)cc1NC(=O)c1ccc2ccccc2n1	–	1.1	–	–	–	–
COc1cc(NC(=O)C2CCCO2)c(OC)cc1NC(=O)c1ccccc1 (configuration not stated)	78	–	–	–	–	–
O=C(NCC(O)c1ccccc1)c1cccs1 (configuration not stated)	–	–	–	–	–	12
Cc1cc(C)c2oc(C(=O)N(Cc3ccccc3)c3ccccn3)cc(=O)c2c1	–	–	–	6.3	–	–
COc1ccccc1-n1c(SC(C)C(=O)NCC2CCCO2)nc2cc(Cl)ccc2c1=O (configuration not stated)	59	–	–	–	–	–
CC1(C(=O)OCC(=O)NCc2ccc(Cl)cc2)CC1(Cl)Cl (configuration not stated)	–	–	–	–	–	–
Cn1c(CN2CCOCC2)nnc1SCc1ccccc1	–	–	–	–	–	–
O=C1C=CC(=O)N1c1ccccn1	·	–	–	–	–	–
O=C(COc1ccc(Br)cc1)N1CCc2ccccc21	–	–	–	–	–	–
COc1ccc(Nc2nc(N)nc(CSc3nc(C)cc(C)n3)n2)cc1	–	–	–	–	–	–
CC(C)N(C(=S)Nc1cccc(S(=O)(=O)N(C)C)c1)c1ccccc1	–	–	–	–	–	–
CCn1c(-c2cc(-c3ccccc3)sc2N)n[nH]c1=S	72.8	–	–	·	–	–
CCc1cc(C(=O)Cc2nc3ccccc3s2)c(O)cc1OCC(=O)O	–	0.9	–	–	–	–
SMILES	AHR act	ssDAF-12 act	DAX1 inh-1	DAX1 inh-2	hcDAF-12 act	hgDAF-12 ag
c1ccc(-c2nc3ccccc3n2C(c2ccccc2)c2nc3ccccc3[nH]2)cc1 (configuration not stated)	·	–	–	·	–	12
COCCn1c(SCC(=O)Nc2cccc(F)c2)nc2c([nH]c3ccccc32)c1=O	65	–	–	–	–	–
O=C(NCCC1=CCCCC1)c1ccc(Cl)c(S(=O)(=O)Nc2ccccc2)c1	–	–	–	–	–	–
CC(C)c1ccc(NC(=O)c2cccc(NC3=NC4CS(=O)(=O)CC4S3)c2)cc1 (configuration not stated)	–	–	–	–	–	–
O=C(NC1CCCCC1)c1cc(-c2ccc(O)cc2)on1	–	–	–	–	–	–
CCOc1ccc(NC(=O)CN2CCN(c3ccccc3C)CC2)cc1S(=O)(=O)N1CCCC1	–	–	–	–	–	–
Cc1ccc(C(=O)/C=C2\NCCNC2=O)cc1	–	–	3.8	–	–	13
O=C1CCCC(c2ccccc2)N1 (configuration not stated)	–	–	–	5.2	–	–
COc1cccc(NC(=O)Nc2cccc(C)n2)c1	–	–	–	–	–	12
O=C(Nc1cnc2ccccn2c1=O)c1ccc(F)cc1	–	–	–	–	–	10.6
Clc1ccc(-c2nnc(-c3ccccc3)c(-c3c[nH]c4ccccc34)n2)cc1	50.8	–	–	–	–	–
CC(C)C[C@H]1CNC(=S)N1C[C@H]1CCCN1C[C@H](Cc1ccc(O)cc1)N1C[C@H](CC(C)C)N(CCc2ccccc2)C1=S	·	–	–	·	–	–
COc1ccc(Cn2cc(CN3CC(N4CCCC4)CS3(=O)=O)nn2)cc1 (configuration not stated)	·	–	4.4	·	–	–
O=C(O)c1ccc(N/N=C/c2ccncc2)cc1	–	–	–	–	–	–
